Source: PubChem BioAssay (NCATS)
Values joined by “and” are separate entries in the source; they are usually repeats but may differ in a detail not shown here. Equal entries are not always repeated. Records with an inconclusive call do not appear. Active and inactive are the calls of the source. Unless noted, calls follow the shape of the dose curve; as a rule, active = well fitted curve in either direction with a large enough effect (not every such curve was filed as active); inconclusive = small, poorly fitted or top-dose-only effect, or another doubt; inactive = flat fitted curve, though single readings scatter.

Key:
[1] = AP1 Signaling Pathway (AID 357); also: % is scaled to controls: 0 for no effect and ±100 for the full control effect
How it was run: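 ME-180 cells with beta-lactamase reporter under AP-1 response element, stimulated with EC50 EGF; compounds tested in titration series, 5 h at 37 °C. CCF4 substrate added 2.5 h at room temperature; 460/530 nm emission ratio gave %activity and AC50.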

[2] = Stat Signaling Pathway (AID 446);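 also: ME-180 cervical cancer cells given 40 pM IL-6 alongside compound; SIE-controlled beta-lactamase reporter measured as 460/530 nm FRET emission ratio; % is scaled to controls: 0 for no effect and ±100 for the full control effect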
How it was run: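 FRET read-out (405 nm excitation, 460/530 nm emission) of a beta-lactamase reporter under a STAT-inducible element in ME-180 cervical carcinoma cells. Cells with compound receive 40 pM IL-6 for 5 h. Values are normalised to AC90 stimulation and AC90 JAK-inhibitor controls.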

[3] = target: Glucocorticoid receptor (Homo sapiens) (UniProt P04150); assay: GR-GFP Redistribution (AID 450;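 active = compounds whose dose series gives a full or clear partial fitted curve of increased nuclear translocation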; also: potency is read from the fitted curve at half-maximal effect); details: U2OS GR-GFP nuclear translocation, laser cytometry, 2 h
Glucocorticoid receptor (Homo sapiens), sequence (P04150 whole entry, looked up, the tested form may be a part): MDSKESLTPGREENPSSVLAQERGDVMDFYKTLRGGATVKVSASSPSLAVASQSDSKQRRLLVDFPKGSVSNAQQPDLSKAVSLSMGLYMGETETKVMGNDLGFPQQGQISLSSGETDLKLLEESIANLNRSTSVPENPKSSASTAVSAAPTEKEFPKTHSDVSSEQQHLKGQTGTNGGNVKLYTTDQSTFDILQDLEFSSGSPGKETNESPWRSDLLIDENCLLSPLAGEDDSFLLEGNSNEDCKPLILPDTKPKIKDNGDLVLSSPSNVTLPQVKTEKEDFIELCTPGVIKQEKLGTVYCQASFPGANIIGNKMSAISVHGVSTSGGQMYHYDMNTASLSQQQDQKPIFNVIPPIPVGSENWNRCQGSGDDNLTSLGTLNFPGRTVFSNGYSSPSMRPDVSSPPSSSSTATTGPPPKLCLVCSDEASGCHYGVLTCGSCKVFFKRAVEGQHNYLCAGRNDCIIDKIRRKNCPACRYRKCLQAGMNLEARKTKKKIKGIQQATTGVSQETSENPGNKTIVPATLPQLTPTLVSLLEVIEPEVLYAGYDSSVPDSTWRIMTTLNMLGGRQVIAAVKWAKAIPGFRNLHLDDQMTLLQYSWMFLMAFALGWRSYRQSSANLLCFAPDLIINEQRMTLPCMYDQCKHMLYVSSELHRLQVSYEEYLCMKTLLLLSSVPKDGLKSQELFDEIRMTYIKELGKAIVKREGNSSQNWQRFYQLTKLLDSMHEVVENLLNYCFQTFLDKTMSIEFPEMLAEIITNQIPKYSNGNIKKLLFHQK

[4] = target: Glucocorticoid receptor (Homo sapiens) (UniProt P04150); assay: GR-EFC Redistribution (AID 451; calls by dose curve; also: potency is read from the fitted curve at half-maximal effect); details: CHO-K1 GR-EFC translocation, beta-gal luminescence, 2 h
How it was run: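 Translocation of GR-ED fusion to nuclear EA restores b-gal, read by luminescence after 1 h room-temperature detection. Engineered CHO-K1 biosensor cells, 1,000/well, exposed 2 h at 37 C to titrations up to 46 uM final.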

[5] = target: Mitogen-activated protein kinase 10 (Mus musculus) (UniProt Q61831); assay: JNK3 AlphaScreen Assay (AID 530);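 also: kinase came from lysate of stimulated human HepG2 cells; signal reports phosphorylation of biotinylated GST-cJun 1-79 at Ser73 with 10 µM ATP; % is scaled to controls: 0 for no effect and ±100 for the full control effect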
How it was run: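 Kinase buffer: 20 mM Tris-HCl pH 7.6, 10 mM MgCl2, 1 mM DTT, 0.1 mM Na3VO4, 0.01% Tween-20; ATP 10 uM. Substrate biotin-GST-cJun(1-79), enzyme from activated HepG2 lysates. Detection by Ser73 phospho-antibody AlphaScreen.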

[6] = target: 3',5'-cyclic-AMP phosphodiesterase 4B (Homo sapiens) (UniProt Q07343); assay: qHTS Assay for Inhibitors of PDE-IV (AID 607; active = well fitted activation curve with a large enough effect in the main read-out, with a control signal flat, not every such curve was filed as active; also: % of control where 0% means no effect)
3',5'-cyclic-AMP phosphodiesterase 4B (Homo sapiens), sequence (Q07343 whole entry, looked up): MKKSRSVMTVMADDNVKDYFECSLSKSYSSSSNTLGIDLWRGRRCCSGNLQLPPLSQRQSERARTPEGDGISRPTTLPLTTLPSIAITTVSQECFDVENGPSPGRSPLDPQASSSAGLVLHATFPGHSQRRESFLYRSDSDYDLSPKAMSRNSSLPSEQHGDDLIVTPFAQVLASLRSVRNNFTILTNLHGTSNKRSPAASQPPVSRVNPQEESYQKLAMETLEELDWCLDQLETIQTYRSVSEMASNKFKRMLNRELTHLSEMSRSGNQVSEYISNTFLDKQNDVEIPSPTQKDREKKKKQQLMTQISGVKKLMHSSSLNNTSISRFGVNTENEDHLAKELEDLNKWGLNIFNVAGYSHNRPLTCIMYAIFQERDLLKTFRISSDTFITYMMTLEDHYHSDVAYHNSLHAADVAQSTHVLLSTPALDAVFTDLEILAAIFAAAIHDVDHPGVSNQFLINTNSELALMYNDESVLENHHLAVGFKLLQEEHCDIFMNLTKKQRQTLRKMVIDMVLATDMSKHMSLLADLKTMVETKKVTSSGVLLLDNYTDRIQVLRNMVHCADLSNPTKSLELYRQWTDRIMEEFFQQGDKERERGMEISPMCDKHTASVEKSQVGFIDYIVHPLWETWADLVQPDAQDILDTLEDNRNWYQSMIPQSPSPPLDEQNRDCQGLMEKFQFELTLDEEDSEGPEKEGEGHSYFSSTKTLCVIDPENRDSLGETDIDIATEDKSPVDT
How it was run: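 Cell-based read-out of cAMP via a modified cyclic nucleotide-gated channel and membrane potential dye (535/590 nm) in HEK293 cells expressing PDE4 endogenously. Compounds tested up to 22.9 uM final; 100 uM RO 20-1724 reference.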

[7] = qHTS Assay for Lipid Storage Modulators (AID 1519; calls by dose curve); details: Drosophila S3 cells, BODIPY lipid droplet/cell ratio, laser cytometry, cells loaded with oleic acid
How it was run: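 Cells seeded at 5,000 per well were treated with compounds over a concentration series and loaded with oleic acid (400 uM, as added). Lipid droplet fluorescence (488 nm excitation, 500-530 nm channel) was read by laser-scanning cytometry and normalized to 20 uM Triacsin C.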

[8] = target: Ubiquitin carboxyl-terminal hydrolase 1 (Homo sapiens) (UniProt O94782); assay: Inhibitors of USP1/UAF1: Pilot qHTS (AID 504865; active = well fitted curve in the direction sought with a large enough effect; an effect the other way counts as inactive or inconclusive;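 also: rhodamine fluorescence freed from ubiquitin-rhodamine substrate followed over time; top concentration of the series differs between compounds; % is scaled to controls: 0 for no effect and ±100 for the full control effect; nearly all actives have a fitted effect of over 35% in size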)
Ubiquitin carboxyl-terminal hydrolase 1 (Homo sapiens), sequence (O94782 whole entry, looked up): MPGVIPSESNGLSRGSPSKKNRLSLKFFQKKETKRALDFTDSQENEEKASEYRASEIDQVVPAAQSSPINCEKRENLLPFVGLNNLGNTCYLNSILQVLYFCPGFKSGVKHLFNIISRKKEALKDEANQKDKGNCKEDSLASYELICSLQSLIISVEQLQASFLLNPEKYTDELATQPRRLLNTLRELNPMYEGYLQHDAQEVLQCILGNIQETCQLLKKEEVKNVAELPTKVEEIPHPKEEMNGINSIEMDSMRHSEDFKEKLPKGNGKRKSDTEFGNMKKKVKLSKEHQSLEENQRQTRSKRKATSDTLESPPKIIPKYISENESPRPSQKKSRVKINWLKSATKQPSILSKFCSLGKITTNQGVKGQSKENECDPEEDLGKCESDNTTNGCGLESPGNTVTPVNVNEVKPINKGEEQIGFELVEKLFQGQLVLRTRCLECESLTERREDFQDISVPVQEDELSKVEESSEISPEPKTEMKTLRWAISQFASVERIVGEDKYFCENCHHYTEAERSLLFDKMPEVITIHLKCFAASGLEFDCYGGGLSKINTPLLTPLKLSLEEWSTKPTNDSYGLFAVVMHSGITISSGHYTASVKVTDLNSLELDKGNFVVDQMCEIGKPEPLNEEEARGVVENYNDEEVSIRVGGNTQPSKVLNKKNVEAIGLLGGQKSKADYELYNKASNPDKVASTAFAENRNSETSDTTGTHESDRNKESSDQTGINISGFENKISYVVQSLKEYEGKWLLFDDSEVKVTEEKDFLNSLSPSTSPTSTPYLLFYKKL
How it was run: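 Kinetic fluorescence assay: 1nM USP1/UAF1, 15 min compound preincubation, then 150nM Ub-Rho; 480/540 nm.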

[9] = NFAT Signaling Pathway (AID 444); details: Jurkat NFAT-bla M1, carbachol, beta-lactamase ratio, 5 h; at 17.2 µM (top of the series);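 also: carbachol stimulus at about its EC50 of 1 µM final; % is scaled to controls: 0 for no effect and ±100 for the full control effect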
How it was run: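 Read-out: CCF4 FRET ratio (460 nm/530 nm) after 1 h RT dye loading, used for %activity and AC50 from titration series. Cells: Jurkat NFAT-β-lactamase/M1 line, treated with compound plus 1 uM carbachol for 5 h, 37 °C.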

[10] = target: Cytochrome P450 1A2 (Homo sapiens) (UniProt P05177); assay: p450-cyp1a2 (AID 410; calls by dose curve; also: potency is read from the fitted curve at half-maximal effect;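 as to activity change, negative = inhibition: -100% = full effect of reference inhibitor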)
Cytochrome P450 1A2 (Homo sapiens), sequence (P05177 whole entry, looked up): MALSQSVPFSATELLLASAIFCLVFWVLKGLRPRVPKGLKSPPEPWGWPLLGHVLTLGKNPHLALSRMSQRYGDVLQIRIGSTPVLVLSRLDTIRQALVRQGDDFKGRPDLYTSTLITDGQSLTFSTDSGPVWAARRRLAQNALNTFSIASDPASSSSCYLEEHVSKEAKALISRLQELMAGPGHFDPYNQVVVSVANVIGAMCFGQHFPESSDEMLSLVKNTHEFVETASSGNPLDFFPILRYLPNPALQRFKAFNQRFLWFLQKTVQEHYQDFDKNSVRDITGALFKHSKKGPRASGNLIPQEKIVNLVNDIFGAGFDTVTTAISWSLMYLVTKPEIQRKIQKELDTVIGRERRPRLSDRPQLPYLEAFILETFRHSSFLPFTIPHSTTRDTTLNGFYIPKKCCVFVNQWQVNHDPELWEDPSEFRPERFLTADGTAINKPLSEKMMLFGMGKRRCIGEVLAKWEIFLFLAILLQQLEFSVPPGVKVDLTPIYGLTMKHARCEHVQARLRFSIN
How it was run: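 20nM CYP1A2, 100uM Luciferin-ME (=Km), 100mM KPO4; cpd 10 min RT; +NADPH regen, 60 min RT; stop/detect 20 min; luminescence. Normalized to furafylline 57 uM = full inhibition.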

[11] = target: Cytochrome P450 3A4 (Homo sapiens) (UniProt P08684); assay: qHTS Assay for Activators of Cytochrome P450 3A4 (AID 885; active = well fitted curve in the direction sought with a large enough effect; an effect the other way counts as inactive or inconclusive; also: nearly all actives have a fitted effect of over 65% in size)
Cytochrome P450 3A4 (Homo sapiens), sequence (P08684 whole entry, looked up): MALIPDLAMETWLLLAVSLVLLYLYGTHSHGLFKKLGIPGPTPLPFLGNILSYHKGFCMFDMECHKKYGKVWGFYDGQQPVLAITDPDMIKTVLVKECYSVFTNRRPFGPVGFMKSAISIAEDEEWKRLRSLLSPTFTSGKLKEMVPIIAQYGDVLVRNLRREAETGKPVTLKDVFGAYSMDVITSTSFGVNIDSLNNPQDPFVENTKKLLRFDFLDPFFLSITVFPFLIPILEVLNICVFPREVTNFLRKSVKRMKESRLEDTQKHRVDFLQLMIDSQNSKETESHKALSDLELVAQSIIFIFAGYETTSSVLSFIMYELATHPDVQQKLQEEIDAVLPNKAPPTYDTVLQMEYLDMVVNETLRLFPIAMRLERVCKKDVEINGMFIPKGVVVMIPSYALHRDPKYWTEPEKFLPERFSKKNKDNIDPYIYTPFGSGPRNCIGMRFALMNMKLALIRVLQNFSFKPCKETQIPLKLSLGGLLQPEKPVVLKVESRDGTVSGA
How it was run: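 Luminescent readout of luciferin formed from 25 uM Luciferin-PPXE (KM level) by 20 nM CYP3A4 in 200 mM KPO4, with 60 min NADPH-driven reaction at room temperature after 10 min compound exposure. Ketoconazole (57 uM) defined 100% inhibition.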

[12] = measured here: cell count channel max response
[13] = measured here: lipid channel max response

C(#CCN1CCCC1)CN1CCCC1
10.9%: max response [7, 12]
10.3%: max response [7, 13]
inactive: outcome [1] | outcome [2] | Potency [3] > 20.6 µM | Potency [4] > 20.6 µM | outcome [5] | Potency [6] | activity change, negative = inhibition ([7]; at 25.7 µM (top of the series)) 0.99% | Potency [8]

COc1ccc(C[C@H]2c3cc(OC)c(OC)cc3CCN2C)cc1OC
inactive: outcome [1] | activity change, negative = inhibition [9] -1.22% | outcome [2] | Potency [3] > 20.6 µM and > 46 µM | Potency [4] > 20.6 µM and > 46 µM | outcome [5] | Potency [6] | activity change, negative = inhibition ([7]; at 25.7 µM (top of the series)) 1.88%
12.8%: max response [7, 13]
10%: max response [7, 12]

CO[C@H]1C=C2CCN(C)[C@@H]2[C@@H]2c3cc4c(cc3C(=O)O[C@H]21)OCO4
-13.3%: max response [7, 12]
-11.4%: max response [7, 13]
inactive: outcome [1] | activity change, negative = inhibition [9] 8.91% | outcome [2] | Potency [3] > 20.6 µM | Potency [4] > 20.6 µM | outcome [5] | Potency [6] | activity change, negative = inhibition ([7]; at 25.7 µM (top of the series)) 0.781% | Potency [8]

COc1cc2c(cc1O)C[C@H]1c3c(cc(O)c(OC)c3-2)CCN1C
active: Potency [10] 2.51 µM
4.01%: max response [7, 13]
3.24%: max response [7, 12]
inactive: activity change, negative = inhibition [9] -8.08% | outcome [2] | Potency [3] > 20.6 µM and > 46 µM | Potency [4] > 20.6 µM and > 46 µM | outcome [5] | Potency [6] | Potency [11] | activity change, negative = inhibition ([7]; at 25.7 µM (top of the series)) 0.193% | Potency [8]

CC(=O)[C@@H]1CC[C@H]2[C@H]3CC[C@H]4C[C@@H](O)CC[C@]4(C)[C@@H]3C(=O)C[C@@]12C
inactive: outcome [1] | activity change, negative = inhibition [9] -7.61% | outcome [2] | outcome [5] | Potency [6] | activity change, negative = inhibition ([7]; at 25.7 µM (top of the series)) -4.19% | Potency [8]
-15.2%: max response [7, 13]
-12.1%: max response [7, 12]

CC[C@H]1CN2CC[C@@H]1C[C@H]2[C@@H](O)c1ccnc2ccc(OC)cc12
inactive: outcome [1] | activity change, negative = inhibition [9] -20.4% | outcome [2] | Potency [3] > 20.6 µM | Potency [4] > 20.6 µM | outcome [5] | activity change, negative = inhibition ([7]; at 25.7 µM (top of the series)) -3.88%
-5.46%: max response [7, 13]
-1.96%: max response [7, 12]

C[C@@]12CC[C@H](O)C[C@@H]1CC[C@H]1[C@H]2CC[C@@]2(C)[C@@H](C3=CC(=O)OC3)CC[C@]12O
active: activity change, negative = inhibition [9] -74.9%
-2.15%: max response [7, 12]
-7.35%: max response [7, 13]
inactive: Potency [10] | outcome [2] | Potency [3] > 20.6 µM | Potency [4] > 20.6 µM | Potency [11] | activity change, negative = inhibition ([7]; at 25.7 µM (top of the series)) -3.39% | Potency [8]

CNC(=O)N(C)c1nnc(C(C)(C)C)s1
inactive: outcome [1] | activity change, negative = inhibition [9] -5.4% | outcome [2] | Potency [11] | activity change, negative = inhibition ([7]; at 57.5 µM (top of the series)) 6.39%
25.2%: max response [7, 13]
16.4%: max response [7, 12]
